Reference: PubChem BioAssay
Values joined by “and” are separate entries in the source; they are usually repeats but may differ in a detail not shown here. Equal entries are not always repeated. Active and inactive are the calls of the source.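 The calls were made as follows, unless noted: active = compound raises GLP1 secretion from the human gut endocrine cells, with no numeric limit stated; inactive = the rest.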

Assays:
[1] = Wnt pathway potentiators raising nuclear beta-catenin – imaging, WNT3A-conditioned medium, mouse C2C12, NPC library, primary screen (AID 1117326; in the data active = nuclear beta-catenin stimulation mostly above about 4.2%, no sharp cut-off; inactive = mostly below about 10%); details: stronger effect = higher value
[2] = stimulators of insulin release from INS-1E, primary screen, cell-based, 5 mM glucose, NPC library (AID 1117329;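 active = compound raises insulin release from rat beta cells at 5 mM glucose, no numeric limit stated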); details: rat INS-1E insulin secretion, at 10 µM, stronger effect = higher value
[3] = growth inhibition of GSK3B-pretreated HCT116 cells – cell-based, CellTiter-Glo, 0.2 to 20 µM (AID 1117336;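 active = compounds lowering colon cancer cell viability after pretreatment blocking the GSK3B kinase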); details: HCT116 viability after GSK3B inhibitor, at 20 µM, stronger effect = higher value
[4] = inhibition of endothelial tube formation, primary screen, imaging, VEGF stimulated, CD31 staining, tube area, NPC library (AID 1117340;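 active = compound that reduces growth-factor-driven endothelial tube area in a mixed cell culture, no cutoff stated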); details: VEGF-stimulated ADSC/ECFC co-culture, at 10 µM, stronger effect = higher value
[5] = GLP1 release stimulators, primary, NCI-H716, NPC library (AID 1117341); details: NCI-H716 cells, at 10 µM, stronger effect = higher value
[6] = HCT116 colon cancer cell growth inhibition, primary screen, CellTiter-Glo luminescence, NPC library (AID 1117342;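 active = compounds that lower survival of HCT116 colon cancer cells in the luminescence readout, no numeric limit stated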); details: at 20 µM (top of the series)
[7] = reduced SW480 viability measured with CellTiter-Glo, NPC library, primary (AID 1117343;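 active = compounds that lower viability of the colon cancer cells in the luminescence readout, with no numeric limit stated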); details: CellTiter-Glo luminescence; at 20 µM (top of the series)
[8] = NPC library primary testing for decreased DLD-1 cell viability via CellTiter-Glo (AID 1117346;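 active = compounds that lower survival of DLD-1 colon cancer cells in the luminescence readout, no cutoff given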); details: DLD-1 viability, CellTiter-Glo luminescence; at 20 µM (top of the series)
[9] = target: 6-phosphogluconate dehydrogenase, decarboxylating (Homo sapiens) (UniProt P52209); test: inhibition of human phosphogluconate dehydrogenase – biochemical, recombinant enzyme, NADPH absorbance, primary screen (AID 1159550;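 active = at least 20% inhibition of 6-phosphogluconate dehydrogenase activity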); details: recombinant 6PGD, NADPH absorbance 341 nm; at 10 µM; stronger effect = higher value
[10] = EMT-state selective cytotoxicity in co-culture – imaging, PC-3E GFP, TEM4-18 mCherry, primary screen (AID 1345086;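 active = compounds killing one labelled cell type while sparing the other, by normalised counts and ratio limits, not self-fluorescent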;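 as to all read-outs here: cells exposed to compound for 72 h before imaging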;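 as to red/green cell ratio (normalised): normalised mesenchymal count divided by normalised epithelial count so high means epithelial killing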); details: PC-3E GFP / TEM4-18 mCherry co-culture, imaging cell counts, at 1 µM; for red/green cell ratio (normalised): actives lie on both sides, counts scaled to control wells, 1 = unselective
[11] = viability loss with induced miR-34 in A549 – imaging, A549 dox-inducible miR-34, nuclei and caspase counts, primary screen (AID 1347080;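 active = compounds whose cell count with miR-34 switched on is under 0.7 times the count with it off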); details: A549 miR-34 inducible, Hoechst nuclei count, 48 h
[12] = MELAS cybrid and Rieske KO viability enhancers – cell-based, MELAS cybrids, Rieske KO mouse fibroblasts, CellTiter-Glo, primary screen (AID 1508586;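 active = mean z-score across replicates of 1.96 or higher in either the MELAS or the Rieske mutant cell line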;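 also: z relative to plate mean and SD of compound and empty wells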); details: low glucose
[13] = target: NAD(+) hydrolase SARM1 (Homo sapiens) (UniProt Q6SZW1); test: blocking NAD cleavage by SARM1 SAM-TIR – cell lysate, NAD-Glo luminescence (AID 1508614;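 active = compound whose remaining NAD level is above about 45 nM, limit read from the data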;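 also: higher remaining NAD means stronger inhibition of SARM1 NADase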); details: SAM-TIR HEK293T lysate NADase, at 1 µM, stronger effect = higher value
[14] = target: Mitogen-activated protein kinase 7 (Homo sapiens) (UniProt Q13164); test: Gal4-ERK5 driven luciferase induction – cell-based, HTS, primary screen (AID 1508626;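 active = luciferase signal above three times the same-plate solvent-only control wells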;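 also: luciferase driven by Gal4-ERK5 fusion binding five Gal4 sites before minimal TATA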); details: HeLa Gal4-ERK5 transactivation, 18 h, at 5 µM, stronger effect = higher value
[15] = modulation of C. elegans fzo-1 (AID 1259413; call rule not given here;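 also: fzo-1 mutant C. elegans worms in liquid wells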); details: C. elegans fzo-1 modulator screen, mean read-out; stronger effect = higher value
[16] = test system: F380Y; test: BK channel mutant inhibitors and activators – cell-based, U2OS BacMam, thallium flux, beta subunits, selectivity assay, profiling panel (AID 1259406;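 active = thallium flux through the channel raised or lowered by more than 3 SD from vehicle-only wells, actives on both sides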;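 also: initial slope of Thallos dye fluorescence rise after thallium is added; log ratio against the mean of 0.3% DMSO vehicle wells on the same plate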); details: U2OS BacMam BK variants, at 30 µM
[17] = test system: F380Y/beta1; test: as above; details: U2OS BacMam BK variants, at 30 µM
[18] = test system: F380Y/beta2Delta; test: as above; details: U2OS BacMam BK variants, at 30 µM
[19] = measured here: epithelial PC-3E GFP cell survival
[20] = measured here: mesenchymal TEM4-18 mCherry cell survival
[21] = MELAS cybrid survival, CellTiter-Glo 48 h, stronger effect = higher value
[22] = Rieske KO mouse fibroblast survival, CellTiter-Glo 72 h

Sequence of 6-phosphogluconate dehydrogenase, decarboxylating (Homo sapiens) (P52209 whole entry, looked up): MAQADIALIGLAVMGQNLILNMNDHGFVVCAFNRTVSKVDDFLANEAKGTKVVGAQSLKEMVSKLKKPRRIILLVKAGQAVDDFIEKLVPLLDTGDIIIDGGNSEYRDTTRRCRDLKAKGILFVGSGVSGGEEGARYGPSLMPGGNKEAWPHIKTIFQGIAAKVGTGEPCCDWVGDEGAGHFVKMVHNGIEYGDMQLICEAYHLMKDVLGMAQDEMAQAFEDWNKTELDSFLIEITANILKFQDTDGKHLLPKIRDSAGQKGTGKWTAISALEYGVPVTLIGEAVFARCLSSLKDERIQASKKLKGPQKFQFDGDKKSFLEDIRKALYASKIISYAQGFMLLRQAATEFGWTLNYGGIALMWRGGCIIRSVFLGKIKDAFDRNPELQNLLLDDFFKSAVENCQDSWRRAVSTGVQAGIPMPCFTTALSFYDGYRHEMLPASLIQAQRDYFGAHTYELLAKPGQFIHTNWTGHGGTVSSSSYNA
Sequence of Mitogen-activated protein kinase 7 (Homo sapiens) (Q13164 whole entry, looked up, the tested form may be a part): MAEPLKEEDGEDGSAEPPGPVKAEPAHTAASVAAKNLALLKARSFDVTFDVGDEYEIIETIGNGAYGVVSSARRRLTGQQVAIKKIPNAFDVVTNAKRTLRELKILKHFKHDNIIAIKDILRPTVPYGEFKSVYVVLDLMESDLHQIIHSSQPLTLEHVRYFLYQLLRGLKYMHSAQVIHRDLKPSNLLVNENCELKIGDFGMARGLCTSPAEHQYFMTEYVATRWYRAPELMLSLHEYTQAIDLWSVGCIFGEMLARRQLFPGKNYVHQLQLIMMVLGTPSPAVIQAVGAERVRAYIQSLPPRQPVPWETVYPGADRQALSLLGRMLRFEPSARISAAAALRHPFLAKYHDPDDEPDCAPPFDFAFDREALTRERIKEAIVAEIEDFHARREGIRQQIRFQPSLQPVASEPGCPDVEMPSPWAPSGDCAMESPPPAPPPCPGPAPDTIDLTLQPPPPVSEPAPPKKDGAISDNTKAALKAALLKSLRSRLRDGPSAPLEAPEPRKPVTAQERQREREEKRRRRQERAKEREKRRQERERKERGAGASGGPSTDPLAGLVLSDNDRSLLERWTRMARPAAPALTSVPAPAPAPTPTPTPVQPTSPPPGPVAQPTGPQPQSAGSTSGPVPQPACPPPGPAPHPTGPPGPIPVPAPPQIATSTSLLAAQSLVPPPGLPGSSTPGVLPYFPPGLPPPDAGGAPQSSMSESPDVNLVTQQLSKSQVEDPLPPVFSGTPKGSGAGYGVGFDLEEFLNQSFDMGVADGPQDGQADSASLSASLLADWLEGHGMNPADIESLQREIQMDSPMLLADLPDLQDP
Sequence of NAD(+) hydrolase SARM1 (Homo sapiens) (Q6SZW1 whole entry, looked up, the tested form may be a part): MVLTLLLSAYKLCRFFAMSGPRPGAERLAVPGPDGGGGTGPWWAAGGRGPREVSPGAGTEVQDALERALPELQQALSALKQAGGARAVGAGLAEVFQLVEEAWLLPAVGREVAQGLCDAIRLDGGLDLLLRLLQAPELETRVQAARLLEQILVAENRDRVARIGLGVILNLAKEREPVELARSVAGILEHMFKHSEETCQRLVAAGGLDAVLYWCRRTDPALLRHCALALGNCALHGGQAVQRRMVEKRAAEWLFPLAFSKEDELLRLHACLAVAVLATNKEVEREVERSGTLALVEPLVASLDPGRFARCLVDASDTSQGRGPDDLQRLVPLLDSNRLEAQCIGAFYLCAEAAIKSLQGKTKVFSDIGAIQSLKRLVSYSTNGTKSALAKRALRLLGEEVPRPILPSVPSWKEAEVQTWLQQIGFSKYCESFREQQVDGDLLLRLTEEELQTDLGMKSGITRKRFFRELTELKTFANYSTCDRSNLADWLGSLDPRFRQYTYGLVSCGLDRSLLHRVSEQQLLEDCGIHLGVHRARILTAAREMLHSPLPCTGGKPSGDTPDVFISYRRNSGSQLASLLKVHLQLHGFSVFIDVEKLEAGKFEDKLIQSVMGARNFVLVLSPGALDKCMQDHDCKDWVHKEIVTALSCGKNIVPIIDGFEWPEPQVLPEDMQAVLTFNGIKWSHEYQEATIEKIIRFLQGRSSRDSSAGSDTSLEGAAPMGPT

Cc1cc(OCCOCC[N+](C)(C)Cc2ccccc2)ccc1C(C)(C)CC(C)(C)C
active: viability decrease [3] 101% | tube area decrease [4] 107% | GLP1 secretion stimulation [5] 98.1% | inhibition of viability [6] 102% | viability decrease (inhibition) [7] 141% | viability decrease (inhibition) [8] 103%
inactive: nuclear beta-catenin stimulation ([1]; at 10 µM) 3% | insulin secretion stimulation [2] 0.6%
6.8%: nuclear beta-catenin stimulation ([1]; stimulation, at 2 µM)

O=C(O)c1cn(C2CC2)c2cc(Cl)c(F)cc2c1=O
active: viability decrease [3] 55.5%
inactive: nuclear beta-catenin stimulation ([1]; at 10 µM) 0% | insulin secretion stimulation [2] 2.05% | tube area decrease [4] -14.6% | GLP1 secretion stimulation [5] -3.9% | inhibition of viability [6] 42.5% | viability decrease (inhibition) [7] -3.8% | viability decrease (inhibition) [8] -3.8%
-1.8%: nuclear beta-catenin stimulation ([1]; stimulation, at 2 µM)

CCN(CCO)CCCC(C)Nc1ccnc2cc(Cl)ccc12 (centres undefined)
1.45: normalised cell number [10, 19]
13500: cell count ([11]; measured here: total cells without miR-34 induction)
4.2%: nuclear beta-catenin stimulation ([1]; stimulation, at 2 µM)
5.27: fold change ([11]; measured here: relative caspase fold change +Dox/-Dox)
1.1: normalised cell number [10, 20]
11300: cell count ([11]; measured here: total cells with miR-34 induction, stronger effect = lower value)
inactive: nuclear beta-catenin stimulation ([1]; at 10 µM) 3.8% | insulin secretion stimulation [2] 1.6% | viability decrease [3] 18.3% | tube area decrease [4] 22.5% | GLP1 secretion stimulation [5] 4.3% | inhibition of viability [6] 8.93% | viability decrease (inhibition) [7] -0.9% | viability decrease (inhibition) [8] -7.1% | inhibition [9] 13.2% | red/green cell ratio (normalised) [10] 0.76 | fold change ([11]; stronger effect = lower value, cell number ratio, induced over uninduced) 0.835 | z-score [12, 21] -0.0994 | remaining NAD [13] 10 nM | luciferase signal [14] 96 AU
0.0866: z-score [12, 22]

CC(C)CCOC(=O)c1ccc(N(C)C)cc1
0.7%: nuclear beta-catenin stimulation ([1]; stimulation, at 2 µM)
inactive: nuclear beta-catenin stimulation ([1]; at 10 µM) 0% | insulin secretion stimulation [2] 0.4% | viability decrease [3] -16.7% | tube area decrease [4] -11.5% | GLP1 secretion stimulation [5] 1.7% | inhibition of viability [6] 19.9% | viability decrease (inhibition) [7] -6.9% | viability decrease (inhibition) [8] 10.3%

CC(C)NCC(O)c1ccc(O)c(O)c1 (centres undefined)
1.9%: nuclear beta-catenin stimulation ([1]; stimulation, at 2 µM)
0.858 and -1.25: z-score [12, 22]
1.35: normalised cell number [10, 20]
active: viability decrease [3] 54.1%
inactive: nuclear beta-catenin stimulation ([1]; at 10 µM) -0.3% | insulin secretion stimulation [2] 1.4% | tube area decrease [4] -8.1% | GLP1 secretion stimulation [5] 6.8% | inhibition of viability [6] 33.2% | viability decrease (inhibition) [7] 28.5% | viability decrease (inhibition) [8] 23.6% | inhibition [9] -1.67% | mean signal [15] 227 | red/green cell ratio (normalised) [10] 1.26 | z-score [12, 21] -0.378 and -0.294 | remaining NAD [13] 10 nM | luciferase signal [14] 60 AU | log fold change Tl+ flux [16] 0.0351 | log fold change Tl+ flux [17] 0.0171 | log fold change Tl+ flux [18] 0.061
1.07: normalised cell number [10, 19]
